Screens: PubChem, National Center for Advancing Translational Sciences (NCATS)
TDP1 inh: TDP1 (human) enzyme inhibition; Potency, µM (doses to about 130 µM), hits mostly inhibitors; 350,000 tested, 0.28% active; AID 485290; recombinant TDP1, AlphaScreen DNA substrate cleavage; Q9NUW8; also: nearly all actives have a fitted effect of over 40% in size
Target sequence (Q9NUW8 whole entry, looked up): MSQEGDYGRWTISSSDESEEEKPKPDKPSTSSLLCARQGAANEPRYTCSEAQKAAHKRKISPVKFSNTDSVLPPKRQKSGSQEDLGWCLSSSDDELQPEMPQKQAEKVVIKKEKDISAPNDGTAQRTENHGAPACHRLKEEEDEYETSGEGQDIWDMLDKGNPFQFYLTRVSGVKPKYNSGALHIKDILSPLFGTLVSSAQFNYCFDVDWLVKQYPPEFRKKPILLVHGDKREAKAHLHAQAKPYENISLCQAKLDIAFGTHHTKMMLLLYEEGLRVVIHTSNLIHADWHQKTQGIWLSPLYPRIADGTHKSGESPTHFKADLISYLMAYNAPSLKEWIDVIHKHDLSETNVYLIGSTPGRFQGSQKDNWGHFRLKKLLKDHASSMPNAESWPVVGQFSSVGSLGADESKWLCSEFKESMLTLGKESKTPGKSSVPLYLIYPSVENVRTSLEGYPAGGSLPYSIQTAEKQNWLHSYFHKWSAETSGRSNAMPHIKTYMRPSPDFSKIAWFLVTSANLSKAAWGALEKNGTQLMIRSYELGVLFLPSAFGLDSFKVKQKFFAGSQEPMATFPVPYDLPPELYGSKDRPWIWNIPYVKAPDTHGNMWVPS
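Enzyme-compound mixtures sat 15 min at room temperature, followed by a 5 min reaction with 15 nM final substrate and 10 min with AlphaScreen beads. Recombinant human Tdp1 was used at 1 nM final.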
DT40 TDP1 CPT: growth inhibition of DT40 Tdp1-/-;hTDP1 cells with camptothecin (screen for TDP1 inhibitors) | chicken DT40 Tdp1-/-;hTDP1 cells + 20 nM CPT, ATP luminescence, 48 h | Potency, µM (titrated, usually from 46.2 µM), most hits filed as inhibitors | 420,000 tested, 12% active | AID 686979; also: nearly all actives have a fitted effect of over 55% in size
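Cell growth measured by CellTiter-Glo luminescence after a minimum 48 h, 37 C compound exposure with 20 nM CPT in Tdp1-knockout DT40 cells stably expressing hTDP1, seeded 400/well; qHTS titration format.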
CtBP-E1A inh: blocks the CtBP interaction with E1A; AlphaScreen GST-E1A/His-CtBP binding, 1536-well; stronger effect = lower value; activity change, % (no concentration beside the values); 340,000 tested, 0.49% active; AID 651724; in the data active = activity change below about -65%; inconclusive = mostly about -30% to -63%
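Homogeneous bead-based format: GST-tagged E1A captured on glutathione donor beads, His-tagged CtBP on nickel acceptor beads; compounds precede bead addition by 2 h at 37 °C.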
Six1-Eya2 blk: inhibitors of human Six1/Eya2 interaction. AID 651725. 360,000 tested, 0.56% active. AlphaScreen GST-Six1/His-Eya2 binding, biochemical; stronger effect = lower value. Q15475+O00167. activity change, % (no concentration beside the values); in the data active = activity change below about -65%; inconclusive = mostly about -30% to -63%
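Compounds are tested against tagged Six1 and Eya2 proteins bridged by glutathione donor and nickel acceptor beads; after a one-hour incubation at 37 °C without light, AlphaScreen emission is recorded.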
TDP1 cell noCPT: qHTS for Inhibitors of human tyrosyl-DNA phosphodiesterase 1 (TDP1): qHTS in cells in absence of CPT | DT40 Tdp1-/- hTDP1 cells, no CPT, ATP luminescence, 48 h | Potency, µM (highest dose often 46.2 µM), hits mostly inhibitors | 420,000 tested, 15% active | AID 686978, 2013; also: nearly all actives have a fitted effect of over 55% in size
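Luminescent ATP content (CellTiter-Glo) served as the growth readout. Knockout chicken DT40 cells expressing human TDP1 were exposed to compounds without camptothecin for a minimum 48 hr at 37 °C.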
IL-1B inflam inh: inflammasome signaling inhibition, IL-1 beta readout; 360,000 tested, 4.7% active; THP-1 LPS/ATP IL-1B secretion, AlphaLISA, 16 h; stronger effect = lower value; activity change, % at 57.5 µM; in the data active = activity change below about -50%; inconclusive = mostly about -30% to -49%
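THP-1 cells pretreated 1 hr with compounds (up to 57.5 uM final), then stimulated with LPS (250 ng/mL final) plus ATP (1.25 mM final); secreted IL-1B measured by AlphaLISA after 16 hr, decreased signal indicating inhibition.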
Hits are given with their value; - = inactive; ? = inconclusive; . = no result given; [ ] = dose if it differs, or a comment. This is a sample that favours compounds with a hit; in the whole collection about 18% have one here. Unless noted, calls follow the shape of the dose curve; as a rule, active = well fitted curve in the direction sought with a large enough effect; inconclusive = small, poorly fitted or top-dose-only effect, or another doubt; inactive = no such curve, though single readings can be large; an effect the other way counts as inactive or inconclusive.

SMILES | TDP1 inh | DT40 TDP1 CPT | CtBP-E1A inh | Six1-Eya2 blk | TDP1 cell noCPT | IL-1B inflam inh
COC(=O)C(=Cc1ccc(-c2ccsc2C(=O)OC)o1)C(=O)OC | - | - | - | - | ? | .
CCN1CCN(Cc2ccc(NC(=O)c3ccc(C)c(NC(=O)c4cc(-c5ccc(Br)cc5)n[nH]4)c3)cc2C(F)(F)F)CC1 | - | ? | - | - | ? | -58
CC(=O)c1cccc(NC(=O)c2cccc3c(-c4cccc(C(N)=O)c4)coc23)c1 | . | 9.2µM | ? | - | 11.6µM | -
CCN1CCN(c2ccc(S(=O)(=O)N3CCOCC3)cc2NC(=O)c2ccc(Cl)cc2Cl)CC1 | - | ? | - | - | 20.6µM | -
COc1cccc(CN2CCc3nc(Nc4ccc5c(c4)OCCO5)ncc3C2)c1 | - | ? | . | . | ? | .
CN(C)C(=O)c1ccc(Nc2nnc(-c3ccc(O)cc3)c3ccccc23)cc1 | . | ? | - | - | ? | -55
O=S(=O)(NCCc1csc(-c2cccnc2)n1)c1ccc(Cl)s1 | - | 12µM | - | - | 23µM | -
Cc1ccc(-n2cc(CNCC3CC(=O)N(C4CC4)C3)c(-c3cccc(C)c3)n2)cc1 (stereo not drawn) | . | 11.6µM | . | - | 14.6µM | -63.9
COc1cc(C(c2nnnn2C2CCCC2)N2CCc3ccccc3C2)ccc1O (stereo not drawn) | - | ? | - | - | 11.6µM | -
CCN(CCCNC(=O)c1cc2cc3ccc(OC)cc3nc2s1)c1ccccc1 | . | 16µM | . | . | 21µM | .
Cn1cccc1-c1nc2ccc(NC(=O)c3cccs3)cc2[nH]1 | - | ? | ? | ? | 16µM | ?
Fc1ccc(-c2csc3ncnc(Nc4ccc(N5CCOCC5)cc4)c23)cc1 | - | 14.6µM | - | ? | 23.1µM | -57.6
Cc1ccccc1S(=O)(=O)Cc1ccc(C(=O)NCCN(C)Cc2ccccc2)o1 | - | - | - | - | - | -
O=C(NC1CCCCC1)C(c1ccncc1)n1c(=O)c(-c2cc3ccccc3[nH]2)nc2ccccc21 (stereo not drawn) | . | 18µM | - | - | ? | ?
COc1ccc2cc3c(N)c(C(=O)NCc4ccco4)sc3nc2c1 | - | ? | - | - | ? | -62.8
O=C(NCCCN1CCN(c2cccc(Cl)c2)CC1)C1CCC(=O)N1Cc1ccccc1Cl (stereo not drawn) | - | 16µM | - | - | ? | -55
O=C(Nc1ccc2c(c1)C(=O)OC2)c1ccc(F)cc1F | - | - | - | - | - | -
O=C(C1CC1)N1CCN(c2ccnc3cc(Cl)ccc23)CC1 | - | ? | - | - | ? | -
COC(=O)[C@@]12CCCCN1[C@H](c1ccc(-c3cccc(Cl)c3)c(OC)c1)[C@@H]1C(=O)N(C)C(=O)[C@@H]12 | - | ? | - | - | 21µM | ?
c1ccc(-c2nc3c4ccccc4ccn3c2CN2CCOCC2)cc1 | . | 10.3µM | . | - | 18.4µM | -
Cc1cc(C)nc(Nc2nc3ccccc3o2)n1 | . | - | - | - | ? | -76.0
Cc1nc(N=Nc2ccc(S(=O)(=O)O)cc2S(=O)(=O)O)c(COP(=O)(O)O)c(C=O)c1O | 20µM | - | . | . | - | .
CCCCC/C=C\C/C=C\CCCCCCCC(N)=O | - | -[4.12 µM] | . | . | -[4.12 µM] | .
CC(C)C(=O)Nc1cccc(N2CCN(CCCN3C(=O)C4CCCCN4C3=O)CC2)c1 (stereo not drawn) | . | - | - | - | ? | -
CCOc1cc(-c2noc(CCC(=O)Nc3cccnc3)n2)ccc1OC | - | ? | - | - | ? | -
SMILES | TDP1 inh | DT40 TDP1 CPT | CtBP-E1A inh | Six1-Eya2 blk | TDP1 cell noCPT | IL-1B inflam inh
COc1ccc(-c2c(C)c3ccc(O)c(CN4CCOCC4)c3oc2=O)cc1 | - | 16.4µM | . | . | 23.1µM | .
COc1cc2c(cc1OC)C(C)N(CCc1ccc(Cl)cc1)CC2 (stereo not drawn) | . | ? | - | - | ? | -59
CC(C)NC(=O)Nc1ccc2c(c1)C(=O)N([C@@H](C)CO)C[C@@H](C)[C@H](CN(C)Cc1ccccc1)OCCCC[C@H](C)O2 | . | - | - | - | ? | -
CCOC(=O)c1c(NC(=O)c2cc3nc(-c4ccccc4)cc(C(F)(F)F)n3n2)sc2c1CCC(C)C2 (stereo not drawn) | - | 23µM | . | . | 18µM | .
Cc1ccc(C(=O)Nc2cccc([N+](=O)[O-])c2)cc1S(=O)(=O)Nc1ccc(NC(=O)c2ccccc2)cc1 | - | 16.4µM | - | - | 16.4µM | -
Cc1ccc(NC(=O)C2CCCN(S(=O)(=O)c3ccc(F)cc3)C2)cc1 (stereo not drawn) | - | 23.1µM | . | . | 16.4µM | .
O=C(COc1ccccc1Br)N1CCNC1=O | - | - | . | - | - | -
CCOC(=O)c1sc(NC(=O)Nc2ccccc2Cl)cc1C | - | 23µM | - | - | 15µM | -
Cc1onc(C(=O)N2CCN(C(c3ccccc3)c3ccccc3)CC2)c1[N+](=O)[O-] | - | ? | - | - | ? | -99
COc1cccc(C(=O)NC(=S)Nc2ccccc2N2CCOCC2)c1 | - | ? | - | - | ? | -
CCO[C@@H]1OC(C(=O)O)=C[C@H](c2ccc3c(c2)OCO3)[C@H]1CCCO | - | - | - | - | - | -
CCOc1ccc(CN(C)C(=O)c2ccc3c(c2)NC(=O)C(C)S3)cc1OC (stereo not drawn) | - | ? | . | - | ? | -
CSc1nnc(-c2sc3cc(C(F)(F)F)cnc3c2-c2ccccc2)n1C | - | 4.6µM | - | - | 16µM | -
NNC(=O)C1=NOC2COC3(CCN(c4ncccn4)CC3)OCC12 (stereo not drawn) | - | - | - | - | ? | -
Cc1nonc1OCCNCCNc1ccc([N+](=O)[O-])cc1Cl | - | - | - | - | - | ?
Clc1ccc2nc(-c3ccccc3)c(CN3CCOCC3)n2c1 | - | ? | - | - | ? | -
CCOC(=O)c1nnn(CC(=O)N2N=C(c3cc(C)ccc3C)CC2c2ccc(OC)cc2)c1C(=O)OCC (stereo not drawn) | - | 29.1µM | - | - | 14.6µM | -
CCn1c(=O)c2cc(C(=O)Nc3cc(C)on3)sc2c2ccccc21 | - | - | - | - | ? | ?
CCc1ccc(OCC(=O)NNC(=O)CNC(=O)c2ccc(Br)o2)cc1 | - | - | - | - | - | -
CC(C)(C)OC(=O)N1CCC(c2c(C(=O)NCCc3ccsc3)cnn2-c2ccccc2Cl)CC1 | - | ? | . | . | ? | .
